# Measurements as given in the supplement of paper PMC10849652.
# About 8,800 targets were measured; listed, in parts, are those with a hit and a random draw of the rest. About 0.5% of all pairs of compound and target were hits. A number with no mark means an inactive call.
# How the values were obtained:
# Test in all cases: log2 fold change, soluble protein after heating vs DMSO (PISA); higher = thermal stabilisation; K562 lysate, 10 uM; active = over 0.2 and 3.5 SD of the protein, either way, in both replicates (recomputed)
# lapatinib = compound: CS(=O)(=O)CCNCc1ccc(-c2ccc3ncnc(Nc4ccc(OCc5cccc(F)c5)c(Cl)c4)c3c2)o1 [lapatinib]
# Procedure, shortened: (§1)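 Thermal stability, expressed as log-two fold change relative to solvent controls, is given from duplicates. Crude K562 extract in PBS pH 7.4 with 1 mM MgCl2, at 1 mg/mL protein, was treated with 10 μM compound for 30 min and heated in aliquots for 3 min across 48°C-58°C. After pooling, adjustment to 0.5% NP-40 at 4°C and centrifugation at 21,000xg for 90 min, supernatant protein was measured by TMTpro 16plex LC-MS/MS with channel sums equalised.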
# pictilisib = compound: CS(=O)(=O)N1CCN(Cc2cc3nc(-c4cccc5[nH]ncc45)nc(N4CCOCC4)c3s2)CC1 [pictilisib]
# Procedure, shortened: as §1
# crizotinib = compound: C[C@@H](Oc1cc(-c2cnn(C3CCNCC3)c2)cnc1N)c1c(Cl)ccc(F)c1Cl [crizotinib]
# Procedure, shortened: as §1
# [1] = compound: C[C@H](C1=CC=C(C=C1)C(=O)NC2=C3C=CNC3=NC=C2)N
# Procedure, shortened: as §1
# duvelisib = compound: C[C@H](Nc1ncnc2nc[nH]c12)c1cc2cccc(Cl)c2c(=O)n1-c1ccccc1 [duvelisib]
# Procedure, shortened: as §1
# gandotinib = compound: Cc1cc(Nc2cc(CN3CCOCC3)c3nc(C)c(Cc4ccc(Cl)cc4F)n3n2)n[nH]1 [gandotinib]
# Procedure, shortened: as §1
# tozasertib = compound: Cc1cc(Nc2cc(N3CCN(C)CC3)nc(Sc3ccc(NC(=O)C4CC4)cc3)n2)n[nH]1 [tozasertib]
# Procedure, shortened: as §1
# doramapimod = compound: Cc1ccc(-n2nc(C(C)(C)C)cc2NC(=O)Nc2ccc(OCCN3CCOCC3)c3ccccc23)cc1 [doramapimod]
# Procedure, shortened: as §1
# bafetinib = compound: Cc1ccc(NC(=O)c2ccc(CN3CC[C@H](N(C)C)C3)c(C(F)(F)F)c2)cc1Nc1nccc(-c2cncnc2)n1 [bafetinib]
# Procedure, shortened: as §1
# [2] = compound: Cc1cccc(CC(=O)N2CCc3c2ccc(-c2cn(C)c4ncnc(N)c24)c3F)n1
# Procedure, shortened: as §1
# UniProt Q9BZL6, sequence (Q9BZL6 whole entry, looked up): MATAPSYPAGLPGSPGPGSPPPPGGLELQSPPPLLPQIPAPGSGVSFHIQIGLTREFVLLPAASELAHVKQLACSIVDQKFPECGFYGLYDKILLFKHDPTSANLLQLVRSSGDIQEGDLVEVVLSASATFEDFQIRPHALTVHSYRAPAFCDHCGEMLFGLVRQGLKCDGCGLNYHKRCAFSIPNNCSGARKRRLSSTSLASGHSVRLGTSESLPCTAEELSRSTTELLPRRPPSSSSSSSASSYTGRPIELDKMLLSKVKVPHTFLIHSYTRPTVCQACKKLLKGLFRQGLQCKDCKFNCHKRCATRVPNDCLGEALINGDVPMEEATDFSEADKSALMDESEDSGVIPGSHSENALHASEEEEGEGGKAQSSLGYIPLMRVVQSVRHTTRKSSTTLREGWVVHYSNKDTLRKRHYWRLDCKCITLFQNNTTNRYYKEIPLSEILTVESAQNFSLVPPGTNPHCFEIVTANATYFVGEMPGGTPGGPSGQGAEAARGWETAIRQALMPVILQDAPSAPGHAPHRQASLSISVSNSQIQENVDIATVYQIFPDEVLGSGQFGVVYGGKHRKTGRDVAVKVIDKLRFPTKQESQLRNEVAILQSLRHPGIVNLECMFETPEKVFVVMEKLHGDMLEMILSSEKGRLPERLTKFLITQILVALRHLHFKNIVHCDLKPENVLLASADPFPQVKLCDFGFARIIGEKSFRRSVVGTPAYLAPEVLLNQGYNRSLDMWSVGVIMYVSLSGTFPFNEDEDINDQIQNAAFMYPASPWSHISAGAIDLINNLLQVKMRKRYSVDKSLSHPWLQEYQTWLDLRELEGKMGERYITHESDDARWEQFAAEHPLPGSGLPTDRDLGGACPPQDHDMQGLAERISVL
# UniProt Q16512, sequence (Q16512 whole entry, looked up): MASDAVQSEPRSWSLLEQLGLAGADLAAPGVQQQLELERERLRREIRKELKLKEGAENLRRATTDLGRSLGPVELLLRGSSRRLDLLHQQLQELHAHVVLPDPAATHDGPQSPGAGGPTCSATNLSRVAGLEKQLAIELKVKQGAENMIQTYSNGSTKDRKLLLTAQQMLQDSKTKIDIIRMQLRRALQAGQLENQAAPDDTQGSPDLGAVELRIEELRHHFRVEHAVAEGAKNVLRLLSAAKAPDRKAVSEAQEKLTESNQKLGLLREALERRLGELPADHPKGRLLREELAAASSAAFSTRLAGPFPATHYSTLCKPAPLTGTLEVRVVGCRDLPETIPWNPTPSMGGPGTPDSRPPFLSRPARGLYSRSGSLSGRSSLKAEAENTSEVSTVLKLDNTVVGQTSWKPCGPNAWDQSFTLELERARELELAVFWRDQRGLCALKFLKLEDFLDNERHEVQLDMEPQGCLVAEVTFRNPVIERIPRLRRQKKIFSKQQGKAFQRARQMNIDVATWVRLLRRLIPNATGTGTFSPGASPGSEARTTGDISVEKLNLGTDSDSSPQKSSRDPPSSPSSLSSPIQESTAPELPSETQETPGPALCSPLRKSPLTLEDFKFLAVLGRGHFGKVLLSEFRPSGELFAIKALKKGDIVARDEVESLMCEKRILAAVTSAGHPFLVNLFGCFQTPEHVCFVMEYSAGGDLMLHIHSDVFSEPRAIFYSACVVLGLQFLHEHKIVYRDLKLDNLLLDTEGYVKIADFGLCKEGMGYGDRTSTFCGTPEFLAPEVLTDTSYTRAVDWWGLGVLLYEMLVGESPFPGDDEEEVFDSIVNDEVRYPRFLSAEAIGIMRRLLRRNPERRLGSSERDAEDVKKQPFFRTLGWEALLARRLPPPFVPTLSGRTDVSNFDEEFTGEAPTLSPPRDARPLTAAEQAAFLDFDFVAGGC
# UniProt Q14671, sequence (Q14671 whole entry, looked up): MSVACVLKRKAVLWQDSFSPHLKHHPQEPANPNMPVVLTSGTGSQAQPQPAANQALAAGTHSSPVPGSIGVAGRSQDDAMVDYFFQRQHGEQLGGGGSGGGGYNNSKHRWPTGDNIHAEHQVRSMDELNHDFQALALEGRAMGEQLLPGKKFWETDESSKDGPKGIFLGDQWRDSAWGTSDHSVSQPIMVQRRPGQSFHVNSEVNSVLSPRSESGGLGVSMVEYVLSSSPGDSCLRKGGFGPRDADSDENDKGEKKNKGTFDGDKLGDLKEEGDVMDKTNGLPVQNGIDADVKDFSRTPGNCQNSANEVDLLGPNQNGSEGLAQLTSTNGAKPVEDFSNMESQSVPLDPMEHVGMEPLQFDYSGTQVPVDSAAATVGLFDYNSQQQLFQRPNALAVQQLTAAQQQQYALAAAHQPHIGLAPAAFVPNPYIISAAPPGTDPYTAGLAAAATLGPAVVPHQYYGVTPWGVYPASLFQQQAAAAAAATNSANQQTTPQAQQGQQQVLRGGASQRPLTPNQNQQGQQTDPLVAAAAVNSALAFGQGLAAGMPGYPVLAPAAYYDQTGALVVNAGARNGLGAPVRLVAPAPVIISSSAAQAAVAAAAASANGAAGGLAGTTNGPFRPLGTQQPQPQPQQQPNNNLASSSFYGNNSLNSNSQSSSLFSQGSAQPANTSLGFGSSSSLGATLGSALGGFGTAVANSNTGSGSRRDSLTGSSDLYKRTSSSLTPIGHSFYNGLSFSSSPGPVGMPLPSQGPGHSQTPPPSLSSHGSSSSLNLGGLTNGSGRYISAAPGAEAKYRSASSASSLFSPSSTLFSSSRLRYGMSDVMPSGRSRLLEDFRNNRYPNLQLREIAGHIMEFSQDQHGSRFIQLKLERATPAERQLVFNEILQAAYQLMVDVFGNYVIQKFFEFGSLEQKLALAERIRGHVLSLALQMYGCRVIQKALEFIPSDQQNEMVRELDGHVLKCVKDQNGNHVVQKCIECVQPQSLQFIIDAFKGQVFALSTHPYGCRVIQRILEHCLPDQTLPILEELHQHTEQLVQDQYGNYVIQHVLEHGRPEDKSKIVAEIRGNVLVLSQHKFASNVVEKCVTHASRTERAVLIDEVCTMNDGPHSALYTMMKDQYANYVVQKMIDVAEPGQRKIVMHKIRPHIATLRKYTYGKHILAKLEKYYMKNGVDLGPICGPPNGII
# UniProt Q9NVU0, sequence (Q9NVU0 whole entry, looked up): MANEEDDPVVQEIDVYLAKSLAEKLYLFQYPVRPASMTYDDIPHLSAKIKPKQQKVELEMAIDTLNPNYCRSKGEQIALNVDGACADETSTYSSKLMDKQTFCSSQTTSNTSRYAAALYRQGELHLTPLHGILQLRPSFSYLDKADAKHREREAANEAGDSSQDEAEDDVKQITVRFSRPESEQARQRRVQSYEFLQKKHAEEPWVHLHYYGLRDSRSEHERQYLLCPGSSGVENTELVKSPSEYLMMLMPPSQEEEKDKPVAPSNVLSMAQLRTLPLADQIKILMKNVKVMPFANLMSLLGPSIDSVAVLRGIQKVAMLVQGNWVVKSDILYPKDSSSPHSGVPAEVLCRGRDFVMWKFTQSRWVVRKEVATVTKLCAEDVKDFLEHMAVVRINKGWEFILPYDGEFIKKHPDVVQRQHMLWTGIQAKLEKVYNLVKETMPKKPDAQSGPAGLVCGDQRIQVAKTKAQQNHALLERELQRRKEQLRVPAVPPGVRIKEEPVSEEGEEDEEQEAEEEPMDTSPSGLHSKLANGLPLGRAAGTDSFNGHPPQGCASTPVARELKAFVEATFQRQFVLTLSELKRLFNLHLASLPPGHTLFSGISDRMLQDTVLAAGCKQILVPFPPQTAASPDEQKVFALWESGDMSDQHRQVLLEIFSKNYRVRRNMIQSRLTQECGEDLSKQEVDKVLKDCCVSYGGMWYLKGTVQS
# UniProt Q15054, sequence (Q15054 whole entry, looked up): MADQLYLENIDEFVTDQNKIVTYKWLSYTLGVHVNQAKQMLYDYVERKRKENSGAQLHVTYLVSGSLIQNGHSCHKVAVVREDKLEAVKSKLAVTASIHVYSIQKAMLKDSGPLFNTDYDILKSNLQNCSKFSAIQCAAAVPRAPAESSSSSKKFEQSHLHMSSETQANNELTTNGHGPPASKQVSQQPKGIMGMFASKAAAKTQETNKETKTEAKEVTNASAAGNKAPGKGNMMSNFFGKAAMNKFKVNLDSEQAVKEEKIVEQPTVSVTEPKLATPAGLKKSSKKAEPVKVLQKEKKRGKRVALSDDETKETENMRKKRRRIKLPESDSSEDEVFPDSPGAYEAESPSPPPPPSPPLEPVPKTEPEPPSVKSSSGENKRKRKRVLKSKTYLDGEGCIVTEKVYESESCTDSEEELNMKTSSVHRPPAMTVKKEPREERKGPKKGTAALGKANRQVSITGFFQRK
# UniProt P53609, sequence (P53609 whole entry, looked up): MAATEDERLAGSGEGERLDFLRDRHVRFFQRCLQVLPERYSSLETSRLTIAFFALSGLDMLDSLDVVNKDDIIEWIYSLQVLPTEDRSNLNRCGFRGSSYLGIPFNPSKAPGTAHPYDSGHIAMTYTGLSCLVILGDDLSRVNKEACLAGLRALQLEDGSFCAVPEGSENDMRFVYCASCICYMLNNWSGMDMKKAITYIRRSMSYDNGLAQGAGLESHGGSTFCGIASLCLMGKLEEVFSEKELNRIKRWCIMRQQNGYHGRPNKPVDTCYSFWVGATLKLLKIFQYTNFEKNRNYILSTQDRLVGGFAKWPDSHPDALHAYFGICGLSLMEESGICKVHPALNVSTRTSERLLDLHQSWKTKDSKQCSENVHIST
# UniProt P06454, sequence (P06454 whole entry, looked up): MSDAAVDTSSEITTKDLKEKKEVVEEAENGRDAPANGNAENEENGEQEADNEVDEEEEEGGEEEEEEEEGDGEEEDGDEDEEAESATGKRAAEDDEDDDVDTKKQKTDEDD
# UniProt Q6EEV4, sequence (Q6EEV4 whole entry, looked up): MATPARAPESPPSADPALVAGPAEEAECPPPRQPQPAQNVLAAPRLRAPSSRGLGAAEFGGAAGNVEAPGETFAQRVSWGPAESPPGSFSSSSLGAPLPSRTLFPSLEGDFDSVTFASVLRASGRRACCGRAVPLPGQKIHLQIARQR
# UniProt O60927, sequence (O60927 whole entry, looked up): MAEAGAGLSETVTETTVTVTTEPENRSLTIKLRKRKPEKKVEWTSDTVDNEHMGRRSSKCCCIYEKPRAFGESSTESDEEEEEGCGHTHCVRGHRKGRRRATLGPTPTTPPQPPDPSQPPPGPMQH
Target,log2 fold change (lapatinib),log2 fold change (pictilisib),log2 fold change (crizotinib),log2 fold change [1],log2 fold change (duvelisib),log2 fold change (gandotinib),log2 fold change (tozasertib),log2 fold change (doramapimod),log2 fold change (bafetinib),log2 fold change [2]
PKN1 isoform 2 (UniProt Q16512),0.038,-0.005,-0.032,0.095,-0.014,-0.233,-0.005,0.108,-0.069,0.04
PPM1H (UniProt Q9ULR3),0.013,0.016,0.021,-0.043,0,0.157,0.021,0.093,-0.079,0.038
POLR2F (UniProt P61218),0.036,-0.062,-0.024,1.12 (active),-0.018,-0.166,0.156,0.025,-0.076,-0.189
PPP2R5C isoform 5 (UniProt Q13362),-0.03,0.01,0.004,0.069,0.02,-0.08,0.054,-0.005,-0.001,-0.036
PHLDB1 (UniProt Q86UU1),-0.052,0.034,-0.154,-0.06,-0.028,0.073,-0.047,0.076,-0.112,0.031
PRKACA (UniProt P17612),-0.008,-0.012,0.022,-0.159,-0.059,0.115,-0.12,-0.113,-0.073,0.151
PCBP2 isoform 3 (UniProt Q15366),-0.013,-0.008,0.079,-0.005,-0.015,-0.023,0.014,0.012,0.002,-0.042
POLR2G (UniProt P62487),-0.001,-0.048,0.016,-0.04,0.03,-0.002,-0.04,-0.011,0.004,-0.006
PRPF6 (UniProt O94906),-0.008,0.009,-0.06,-0.023,-0.023,-0.08,0.023,0.064,-0.056,0.031
POLD3 (UniProt Q15054),0.03,-0.046,-0.056,0.022,-0.033,-0.079,0.021,0.001,-0.031,-0.038
PPP1R11 (UniProt O60927),0.01,-0.016,-0.069,0.153,-0.054,-0.048,0.022,-0.022,0.099,-0.071
PTP4A1 (UniProt Q93096),-0.002,0.008,0.09,0.133,0.023,-0.031,0.001,-0.009,-0.042,-0.055
PLA2G4B isoform 6 (UniProt P0C869),-0.001,-0.032,-0.49,-0.015,-0.038,0.069,-0.009,0,-0.133,0.086
PGGT1B (UniProt P53609),0.013,-0.012,0.01,0.013,-0.019,-0.158,0.083,0.047,0.076,-0.074
POLR3E (UniProt Q9NVU0),-0.014,-0.001,0.003,-0.001,0.01,-0.028,-0.011,-0.001,-0.018,0.013
PRMT5 (UniProt O14744),-0.029,-0.012,0,-0.02,0.158,0.011,0.017,-0.004,-0.021,-0.008
PYCR2 (UniProt Q96C36),-0.029,-0.021,0.026,0.021,-0.004,0.01,0.001,-0.012,0.034,-0.01
POLR2M (UniProt Q6EEV4),0.047,-0.07,-0.064,0.026,-0.049,-0.154,0.055,-0.041,-0.116,0.046
PTGR2 (UniProt Q8N8N7),-0.003,0.014,-0.029,-0.04,0.02,0.01,0.04,-0.04,-0.003,-0.004
PICALM (UniProt H0YEH1),0.046,0.016,-0.086,-0.47 (active),-0.075,0.238,0.152,0.274,0.018,0.335 (active)
PUM1 isoform 3 (UniProt Q14671),0.004,-0.036,0.067,0.021,-0.003,-0.151,0.01,-0.315 (active),-0.067,-0.026
PRKD2 isoform 3 (UniProt Q9BZL6),0.087,-0.009,-0.043,-0.047,0.05,-0.15,0.019,-0.002,0.02,-0.01
PDF (UniProt Q9HBH1),0.027,-0.016,-0.067,0.018,-0.076,-0.019,0.029,0.027,-0.162,0.025
PGLS (UniProt O95336),0.068,0.011,0,0.206,0.033,-0.084,0.008,0.004,-0.031,-0.14
PCIF1 (UniProt Q9H4Z3),-0.059,-0.016,-0.001,-0.239 (active),0.216,0.074,-0.003,0.017,-0.059,0.09
PDE4DIP isoform 4 (UniProt Q5VU43),-0.003,-0.076,-0.048,-0.069,-0.017,0.116,-0.005,0,-0.073,0.05
PIP4K2B (UniProt P78356),0.033,0.044,-0.019,0.01,0.006,0.029,-0.029,-0.001,0.164,-0.067
PTMA (UniProt P06454),-0.059,-0.014,0.08,0.505 (active),0.009,-0.277,0.012,-0.031,0.058,-0.375 (active)
PDCD6IP isoform 2 (UniProt Q8WUM4),0,-0.015,-0.015,0.071,-0.009,-0.09,0.024,-0.008,-0.006,-0.019
PRKACB isoform 2 (UniProt P22694),-0.063,-0.042,-0.018,0.141,0.024,-0.071,-0.001,-0.023,-0.04,-0.131
